Potency and affinity values are given separately. The source made the active and inactive calls.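 How the source made its calls: active means cell killing, meaning signal decrease, with fitted half-maximal dose at or below ten times the top valid tested dose; inconclusive means poor fit, or flat curve with 30 to 70% signal loss; inactive means the rest.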
Assay: HeLa cell cytotoxicity, dose response, cytotoxicity control for MITF activator project, CellTiter-Glo luminescence, cherry-pick samples (AID 540259);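 further: 0% = DMSO neutral control and -100% = mitoxantrone positive control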
Conditions: HeLa viability, CellTiter-Glo ATP luminescence, 24 h; series mostly up to 35 µM; activity change, negative = cytotoxicity: at the top concentration

| Compound | activity change, negative = cytotoxicity |
| --- | --- |
| COc1ccc(-c2ccc(C(=O)C3CC3)cc2)cc1 | 3.45% (inactive) |
| Cc1cccc(-c2noc(Cc3ccccc3)n2)c1 | 9.03% (inactive) |
| COCc1ccc(-c2c(-c3ccc(OC)cc3)oc(=O)c3cc(OC)c(OC)cc23)cc1 | -8.39% (inactive) |
| COc1ccc2ccccc2c1/C=N/Nc1cccc(C(=O)O)c1 | 4.52% (inactive) |
| NNC(=O)c1ccc2nc(-c3ccc(Br)cc3)cn2c1 | 11.7% (inactive) |
| c1ccc2c(Nc3nnc(-c4ccncc4)s3)cccc2c1 | 0.946% (inactive) |
| CCC(C)NC(=O)c1cn(-c2cccc(C)n2)cn1 (stereo not given) | 17.8% (inactive) |
| Cn1c(SCc2c(F)cccc2Cl)nnc1-c1cnccn1 | 2.8% (inactive) |
| O=C1OC(c2ccccc2)=C/C1=C/N1CCCCC1 | 7.7% (inactive) |
| O=C(N/N=C/c1ccc(Cl)cc1Cl)c1cccc(F)c1 | -4.05% (inactive) |
| CCN1CCN(c2cc3c(nn2)Oc2ccccc2N3C)CC1 | 10.1% (inactive) |
| CCc1ccc2[nH]c3nc(C)cc(C)c3c(=O)c2c1 | -2.28% (inactive) |
| CCN1CCN(c2ccc(NC(=O)c3cccc(F)c3)cc2Cl)CC1 | 4.94% (inactive) |
| COc1ccc(-c2cn3nc(C)c(C)nc3n2)cc1OC | 8.22% (inactive) |
| COc1ccc(-c2nnc(SCc3ccccc3)n2N)cc1 | 14.3% (inactive) |

Reference: PubChem BioAssay AID540259 (Broad Institute, 2011)
